Measured values published in PubChem BioAssay AID1159580 (chemical genetic matrix, 2015).
The whole screen tested about 5,500 compounds, of which about 2,000 (36%) were called active. Inconclusive results (about 18%) are left out. Rule as the data show it: active = normalized growth mostly below about 0.91 (no sharp cut-off); inconclusive = no clear call, values can overlap the other calls; inactive = mostly above about 0.92. Some of the results follow.

Experiment: chemical genetic growth profiling, strain panel (AID 1159580);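 also: tested at 20 µM; growth read once vehicle control cultures reached saturation at 30 °C; 1 = growth at the plate median or of vehicle wells; lower values mean less growth of the strain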
Settings: S. cerevisiae deletion strains, growth OD

Measured: normalized growth

NC1(C(=O)O)CCCCC1
inactive: locus YAL040C, strain CLN3, active compounds read low 0.993 | locus YDR363W, strain ESC2, active compounds read low 0.98 | locus YER002W, strain NOP16, active compounds read low 1.01 | locus YJR075W, strain HOC1, active compounds read low 0.992 | locus YMR263W, strain SAP30, active compounds read low 0.995 | locus YNL153C, strain GIM3, active compounds read low 0.982 | locus YNL175C, strain NOP13, active compounds read low 1.01 | locus YNL197C, strain WHI3, active compounds read low 0.992 | locus YNL224C, strain SQS1, active compounds read low 0.98 | locus YOR083W, strain WHI5 (second series), active compounds read low 0.981
